Results filed as inconclusive are left out. Calls of active or inactive are those of the source. Rule for the calls: active = hit-call score of the fitted dose curve at least 0.9, where 1 is the maximum; inconclusive = response in the unintended direction; inactive = score below 0.9.

Sequence of Estrogen receptor (Homo sapiens) (P03372 whole entry, looked up, the tested form may be a part): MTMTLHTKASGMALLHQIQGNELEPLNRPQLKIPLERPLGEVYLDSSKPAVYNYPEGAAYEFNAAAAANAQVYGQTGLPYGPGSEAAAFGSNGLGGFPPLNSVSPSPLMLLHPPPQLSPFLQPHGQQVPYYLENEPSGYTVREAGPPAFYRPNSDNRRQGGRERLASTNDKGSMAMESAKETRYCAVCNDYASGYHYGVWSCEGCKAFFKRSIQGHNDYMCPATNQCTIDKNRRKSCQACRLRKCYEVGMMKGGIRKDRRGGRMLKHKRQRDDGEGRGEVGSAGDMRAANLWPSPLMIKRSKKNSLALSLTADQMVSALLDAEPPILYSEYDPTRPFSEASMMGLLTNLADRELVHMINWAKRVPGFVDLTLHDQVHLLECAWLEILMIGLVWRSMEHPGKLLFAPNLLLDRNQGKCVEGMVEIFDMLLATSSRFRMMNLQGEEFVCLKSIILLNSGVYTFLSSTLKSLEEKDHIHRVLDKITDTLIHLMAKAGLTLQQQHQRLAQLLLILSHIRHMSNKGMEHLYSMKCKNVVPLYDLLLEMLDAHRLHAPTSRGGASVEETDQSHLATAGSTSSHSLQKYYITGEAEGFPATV
Sequence of Estrogen receptor (Homo sapiens) + Estrogen receptor beta (Homo sapiens) (P03372 whole entry, looked up, the tested form may be a part): as above
Sequence of Estrogen receptor (Homo sapiens) + Estrogen receptor beta (Homo sapiens) (Q92731 whole entry, looked up, the tested form may be a part): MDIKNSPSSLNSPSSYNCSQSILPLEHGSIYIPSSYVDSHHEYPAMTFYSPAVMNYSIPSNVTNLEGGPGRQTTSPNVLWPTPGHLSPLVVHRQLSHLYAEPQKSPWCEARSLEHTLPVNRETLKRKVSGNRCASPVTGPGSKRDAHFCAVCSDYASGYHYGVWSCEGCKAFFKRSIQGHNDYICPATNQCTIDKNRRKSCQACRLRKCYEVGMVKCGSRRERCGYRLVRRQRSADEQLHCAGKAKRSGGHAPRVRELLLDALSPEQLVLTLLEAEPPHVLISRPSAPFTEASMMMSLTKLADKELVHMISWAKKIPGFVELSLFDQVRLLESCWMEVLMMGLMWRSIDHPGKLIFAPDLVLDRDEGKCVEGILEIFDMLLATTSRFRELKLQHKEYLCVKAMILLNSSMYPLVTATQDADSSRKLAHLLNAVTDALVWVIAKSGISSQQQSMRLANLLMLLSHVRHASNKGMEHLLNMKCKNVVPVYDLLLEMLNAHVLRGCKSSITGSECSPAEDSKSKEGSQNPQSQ

The target of one experiment is Bile acid receptor (Homo sapiens) (UniProt Q96RI1). In words: NVS_NR_hFXR_Antagonist: NovaScreen (NVS) Nuclear Receptor Binding Assay for human Farnesoid X Receptor Antagonism (FXR) (AID 2283350). In short, it runs like this: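 Antagonist-format time-resolved FRET binding assay with extracted human receptor protein, read 1 hour after compound addition. Compounds first screened at 25 uM in duplicate, then actives tested in concentration series, with loss of signal relative to DMSO.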
Sequence of Bile acid receptor (Homo sapiens) (Q96RI1 whole entry, looked up): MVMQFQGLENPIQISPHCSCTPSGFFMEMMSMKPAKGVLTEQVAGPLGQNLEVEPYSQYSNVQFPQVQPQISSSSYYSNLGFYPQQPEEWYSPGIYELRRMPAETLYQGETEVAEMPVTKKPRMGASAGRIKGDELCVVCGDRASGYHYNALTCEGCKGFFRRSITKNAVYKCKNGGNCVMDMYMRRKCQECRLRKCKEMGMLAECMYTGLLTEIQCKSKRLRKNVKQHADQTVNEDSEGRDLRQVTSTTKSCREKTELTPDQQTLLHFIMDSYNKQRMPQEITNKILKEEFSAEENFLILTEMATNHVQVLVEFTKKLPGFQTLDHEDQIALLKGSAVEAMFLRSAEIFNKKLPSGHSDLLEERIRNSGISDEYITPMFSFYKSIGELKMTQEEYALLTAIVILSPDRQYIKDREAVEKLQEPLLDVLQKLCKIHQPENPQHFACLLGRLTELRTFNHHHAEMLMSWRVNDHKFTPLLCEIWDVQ
For `Cc1cc(F)ccc1-c1cc(N2CC[C@@H](O)[C@H]2CO)ncc1N(C)C(=O)C(C)(C)c1cc(C(F)(F)F)cc(C(F)(F)F)c1`, the outcome was inactive. As for `CCN(CC)C(=O)c1cc(S(=O)(=O)Cc2ccccc2)c(N2CCC(c3ccccc3)CC2)cc1N(CC)CCN(C)C`, the AC50 was 10.1 µM (active). Consider `O=c1[nH]sc2ccccc12`, for which the compound was called inactive.

With `O=c1c(-c2ccc(O)cc2)coc2cc(O)cc(O)c12`, the result was inactive.

For another experiment, the target named is Estrogen receptor (Homo sapiens) (UniProt P03372). Description: OT_ER_ERaERa_0480: Odyssey Thera (OT) 8-hour HEK293T Protein-Complementation Assay for Estrogen Receptor-alpha/-alpha Homodimer (AID 2283351).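 Note: rise in fluorescence from reassembled reporter fragments on ERα LBD homodimer in nucleus or whole cell.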 The gist of the method:
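Read-out: fluorescence intensity rise relative to DMSO, nuclear for agonists, nuclear plus cytoplasmic for antagonists. Construct is the ERα LBD (aa 310-547) homodimer fragment-complementation pair, stably expressed in HEK293T; exposure 8 h.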
As for `Cc1oc2c(NC(=O)c3c(Cl)cccc3Cl)cccc2c1C(C)(C)O`, the outcome was inactive. For `CC(C)(O)c1ccc(CNC(=O)c2cccnc2Oc2ccc3nonc3c2)cc1`, the result was inactive.

Turning to `COc1ccc2cc(S(=O)(=O)N[C@H](CC(=O)N[C@H](Cc3ccc(CN4[C@H](C)CCC[C@@H]4C)cc3)C(=O)N(C)C(C)C)c3ccc4c(c3)OCO4)ccc2c1`, the compound was classed as inactive.

Take `CCCC(=O)OCCC(C)C`: the compound was called inactive. On the same count and under the same terms, next, `Cc1cc(F)ccc1-c1cc(N2CC[C@@H](O)[C@H]2CO)ncc1N(C)C(=O)C(C)(C)c1cc(C(F)(F)F)cc(C(F)(F)F)c1`: “inactive”; `COc1cc(C(=O)NC2CCN(C)CC2)ccc1Nc1ncc2c(n1)N(C1CCCC1)CC(F)(F)C(=O)N2C`: “inactive”. With `NC(=O)c1nc(-c2cccc(-c3cc(F)ccc3OCC(F)(F)C(F)(F)F)c2)n[nH]1`, the result was inactive. The same measure, in the same setting: next, `Cc1ccc2oc(CN(Cc3ccccc3)C(=O)Nc3c(F)cc(F)cc3F)c(-c3ccc(Cl)cc3)c2c1`: “inactive”. On the same count and under the same terms, the same measure for `CCN(CC)C(=O)c1cc(S(=O)(=O)Cc2ccccc2)c(N2CCC(c3ccccc3)CC2)cc1N(CC)CCN(C)C`: “inactive”; for `Clc1cc(Cl)c2c(c1)N=C1CCCCCN1C2`: “inactive”; for `CN(C[C@@H](CC[N+]12CCC(C3CCCCC3)(CC1)CC2)c1ccc(Cl)c(Cl)c1)C(=O)c1cc(C(F)(F)F)cc(C(F)(F)F)c1`: “inactive”. As for `NCc1cccc(C2CCN(C(=O)c3ccc(C#Cc4ccccc4F)o3)CC2)c1`, the compound was classed as inactive. The same measure, in the same setting: the same measure for `OC12N=C(c3ccccc3)SC1Cc1cc(Cl)ccc12` (stereo not given): “inactive”; for `CC[C@H](NC(=O)c1cc(F)ccc1NS(=O)(=O)c1cccc2cccnc12)c1ccccc1`: “inactive”. For `Cc1c2ccccc2c(C)c2c1ccc1ccccc12`, the call was inactive.

With `CN(C)c1ccc(C(=C2C=CC(=[N+](C)C)C=C2)c2ccc(N(C)C)cc2)cc1`, the compound was called inactive.

For the compound `O=c1[nH]sc2ccccc12`, the result was inactive. The same measure, in the same setting: next, `O=C(O)Cn1c(=O)n(Cc2ccc(Br)cc2F)c(=O)c2ccc(Cl)cc21`: “inactive”; `O=C1c2ccccc2C(=O)N1CCc1noc(-c2ccc(CN3CCCCCC3)s2)n1`: “inactive”. On the same count and under the same terms, the same measure for `CCN(Cc1cccnc1)C(=O)c1cccc(Cl)c1[C@]1(C)C(=O)N(Cc2ccc(OC)cc2OC)c2ccc(Cl)cc21`: “inactive”. On to `CCCCCCCCN(C)CCCCCCCC`, for which the call was inactive. As to `COc1cccc([C@H](O)C2CCN(CCc3ccc(F)cc3)CC2)c1OC`, the compound was classed as inactive.

As to `CCOC(=O)O[C@H](C)OC(=O)c1ccc2c(c1)cc(C(=O)NC1CCN(C(C)C)CC1)n2Cc1cc(-c2ccc(Cl)s2)on1`, the result was inactive. With `CCCCCCCCOC(=O)c1cc(O)c(O)c(O)c1`, the AC50 was 12.1 µM (active). Regarding `Cc1occc1C(=O)Nc1ccc(C(=O)N2CCC(F)(F)/C(=C\C(=O)N3CCC(N4CCCCC4)CC3)c3ccccc32)cc1`, the AC50 is 27.7 µM (active).

Another experiment deals with Estrogen receptor (Homo sapiens) + Estrogen receptor beta (Homo sapiens) (UniProt P03372+Q92731). Description: OT_ER_ERaERb_0480: Odyssey Thera (OT) 8-hour HEK293T Protein-Complementation Assay for Estrogen Receptor-alpha/-beta Heterodimer (AID 2283352). In short, it runs like this:
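Increase in mean fluorescence intensity, measured by laser scanning plate cytometry, reported ER-alpha/ER-beta LBD complementation in HEK293T cells after 8 h chemical exposure. DMSO served as baseline; basal signal is low, punctate and cytoplasmic.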
In the case of `Cc1cc(F)ccc1-c1cc(N2CC[C@@H](O)[C@H]2CO)ncc1N(C)C(=O)C(C)(C)c1cc(C(F)(F)F)cc(C(F)(F)F)c1`, the outcome was inactive.

For `COc1cc(C(=O)NC2CCN(C)CC2)ccc1Nc1ncc2c(n1)N(C1CCCC1)CC(F)(F)C(=O)N2C`, the outcome was inactive. Same read-out and setting: next, `Cc1ccc2oc(CN(Cc3ccccc3)C(=O)Nc3c(F)cc(F)cc3F)c(-c3ccc(Cl)cc3)c2c1`: “inactive”. Turning to `OC12N=C(c3ccccc3)SC1Cc1cc(Cl)ccc12` (stereo not given), the result was inactive. The same measure, in the same setting: next, `CC[C@H](NC(=O)c1cc(F)ccc1NS(=O)(=O)c1cccc2cccnc12)c1ccccc1`: “inactive”; `Cc1c2ccccc2c(C)c2c1ccc1ccccc12`: “inactive”. With `O=C(O)Cn1c(=O)n(Cc2ccc(Br)cc2F)c(=O)c2ccc(Cl)cc21`, the outcome was inactive. `CCN(Cc1cccnc1)C(=O)c1cccc(Cl)c1[C@]1(C)C(=O)N(Cc2ccc(OC)cc2OC)c2ccc(Cl)cc21`: the result was inactive. In the case of `COc1cccc([C@H](O)C2CCN(CCc3ccc(F)cc3)CC2)c1OC`, the result was inactive. For `CCCCCCCCOC(=O)c1cc(O)c(O)c(O)c1`, the AC50 is 11.9 µM (active). As for `Cc1occc1C(=O)Nc1ccc(C(=O)N2CCC(F)(F)/C(=C\C(=O)N3CCC(N4CCCCC4)CC3)c3ccccc32)cc1`, the AC50 was 26.9 µM (active).

Usually AC50 stands for the midpoint of the concentration-response curve, whichever way the signal moves.
